The campaign covered roughly 340,000 compounds. About 3,300 (0.97%) were called active. What follows is part of a selection rich in actives, with near analogues and random picks from the rest. A number with no mark means an inactive call.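 How the source made its calls: active means inhibition above the mean over all tested compounds plus 3 SD (cut at about 30% in these data); inactive means the rest.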
These compounds were tested against Platelet-activating factor acetylhydrolase 2, cytoplasmic (Homo sapiens) (UniProt Q99487) (assay: inhibition of cytoplasmic PAF acetylhydrolase 2 – biochemical, fluorescence polarization, human, primary screen (AID 492956;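 further: inhibitors block probe labeling of enzyme so polarization drops; 0% = enzyme with DMSO and 100% = wells lacking PAFAH2 protein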)). Conditions: recombinant PAFAH2, FP-rhodamine activity probe, at 3.39 µM, hits give high values.

| Compound | inhibition |
| --- | --- |
| COc1ccc(C(C[N+](=O)[O-])n2nc(C)cc2C)cc1 (stereo not given) | 1.81% |
| CCOc1c(OC)cccc1C(=O)NCC1(c2ccccc2)CCCC1 | -1.33% |
| CC(=O)Nc1ccc(NC(=O)C(C)OC(=O)c2ccccc2C(=O)c2ccc(Cl)c([N+](=O)[O-])c2)cc1 (stereo not given) | -5.1% |
| O=C1c2ccccc2NC(c2ccc(-c3cccc(Cl)c3)o2)N1O (stereo not given) | -3.11% |
| Cc1cc(C(=O)COC(=O)C2CC2)c(C)n1-c1ccc(F)cc1 | 44.5% (active) |
| CN(CC(=O)Nc1ccc(OC(F)F)cc1)S(=O)(=O)/C=C/c1ccccc1 | 3.38% |
| Oc1ccccc1C1=NN(c2ccccc2)C(c2ccccc2)C1 (stereo not given) | 2.45% |
| COc1ccccc1NC(=O)N(O)C1(C#N)CCCCC1 | 17.2% |
| CCCCCN1CC(O)=C(c2ccccc2)C1=N | -3.01% |
| O=C1C2C3C=CC(C3)C2C(=O)N1c1ncc([N+](=O)[O-])s1 (stereo not given) | 3.52% |
| NC(=O)CSc1nnc(NC(=O)c2ccc3ccccc3c2)s1 | 1.32% |
| COc1cc(/C=C/C(=O)OCC(=O)NC2CC2)cc(OC)c1OC | 9.4% |
| O=C1C2(c3ccccc3)CN(CCCO)CC1(c1ccccc1)CN(CCCO)C2 | 7.66% |
| Cc1ccc(C(=O)OCC(=O)Nc2ccc(Cl)cn2)cc1S(=O)(=O)N1CCOCC1 | 55.8% (active) |
| Cc1ccc(CNC(=O)COC(=O)C2CCC2)cc1 | 3.66% |
| O=S(=O)(NCc1ccccc1Br)c1ccccc1Br | 3.56% |
| Cc1ccc(C(=O)OCC(=O)N2CCCCCC2)cc1S(=O)(=O)N1CCOCC1 | 10.7% |
| Cc1sc(NC(=O)c2ccc3ncsc3c2)c(C(N)=O)c1C | 1.28% |
| CC(=O)Nc1ccc(S(=O)(=O)NCC2CCC(C(=O)NCCc3ccccc3)CC2)cc1 (stereo not given) | 6.72% |
| CCc1cccc(C)c1NC(=O)COC(=O)CNC(=O)c1cccs1 | 5.02% |

| Compound | inhibition |
| --- | --- |
| O=c1oc(-c2ccccc2NS(=O)(=O)c2ccc(Cl)cc2)nc2ccccc12 | 82.1% (active) |
| O=[N+]([O-])c1cc(S(=O)(=O)NCCc2ccccn2)ccc1Cl | 4.86% |
| COc1ccc(N(Cc2cc3ccc(C)cc3[nH]c2=O)S(=O)(=O)c2ccccc2)cc1 | 1.35% |
| CCn1c(Cc2ccc(OC)cc2)nnc1SCC(=O)Nc1ccc(N2CCOCC2)cc1 | -3.23% |
| Cc1ccc2c(c1)N(C(=O)CCC(=O)N1CCc3ccccc3C1)CCO2 | 1.77% |
| CCOC(=O)c1c(-c2ccccc2)oc2cc(Br)c(O)c(C=O)c12 | 6.96% |
| COc1ccc(CCn2ccc(O)c(Cc3ccc(Cl)cc3Cl)c2=O)cc1OC | -2.38% |
| COc1ccccc1N1CC(C(=O)Nc2ccc(S(=O)(=O)N3CCOCC3)cc2)CC1=O (stereo not given) | 2.45% |
| O=C(OCC(=O)N1CCCCC1)c1ccc(OC(F)(F)F)cc1 | 5.16% |
| CC(=O)N1c2ccc(S(=O)(=O)N3CCC(C(=O)N4CCN(c5ccccc5)CC4)CC3)cc2CC1C (stereo not given) | -4.15% |
| CCC(C)NC(=O)C1CCCN(C(=O)NC2CCCCC2)C1 (stereo not given) | 10.5% |
| CCC(C)[C@H](NC(=O)N1CCn2c1nc1ccccc12)C(=O)NCc1ccc(OC)cc1 (stereo not given in full) | 5.18% |
| CCc1cccc(C)c1NC(=O)COC(=O)CC1CCCC1 | 68.3% (active) |
| CCC1C(C#N)=C(SC)NC2=C1C(=O)CC(C)(C)C2 (stereo not given) | -6.12% |
| Cc1ccc(/C=N/NC(=O)Cn2ccc(C(F)(F)F)n2)o1 | -1.08% |
| Cc1c(Cl)cnc(NC(=O)COC(=O)C2CCCC2)c1Cl | 37.6% (active) |
| Cc1ccc(S/C(=N\S(=O)(=O)c2ccc(Cl)cc2)c2ccccc2)cc1 | 5.84% |
| O=C(COC(=O)c1ccc2c(c1)OCCO2)NCc1ccccc1Cl | 85.4% (active) |
| CCOC(=O)c1ccc(NC(=O)CNC(=O)c2ccco2)cc1 | 1.1% |
| Cc1cc(C(=O)NNC(=O)c2ccccc2O)c(C)o1 | 31.3% (active) |

| Compound | inhibition |
| --- | --- |
| COc1ccccc1CNC(=O)COC(=O)CNS(=O)(=O)c1ccc(NC(C)=O)cc1 | -2.61% |
| CCOc1ccc2c(c1)cc(CN(C(=O)CC)C1CCCCC1)c1nnnn12 | 9.13% |
| O=C(C1CCN(Cc2ccc(Cl)cc2)CC1)N1CCN(Cc2ccc3c(c2)OCO3)CC1 | 2.96% |
| Cn1cccc1C(=O)OCC(=O)c1ccc(Br)s1 | 40.2% (active) |
| C=CCN1C2CCCC1CC(NC(=S)Nc1cccc(OC)c1)C2 (stereo not given) | 1.32% |
| Oc1oc(-c2ccccc2Br)nc1/C=N/c1ccccn1 | 68% (active) |
| CC(C)Cc1nnc(NC(=O)CCC(=O)Nc2ccc3cn[nH]c3c2)s1 | 1.65% |
| O=C(NNC(=O)c1cc(S(=O)(=O)N2CCCCC2)ccc1Cl)c1ccccc1O | 8.97% |
| N=C1C(c2nc3ccccc3s2)=C(O)CN1NC(=O)c1ccc([N+](=O)[O-])cc1 | 8.9% |
| CCOc1ccc(CCNC(=O)C2=C(C)C(=O)OC23CCC(C)CC3)cc1OCC (stereo not given) | 5.73% |
| Cc1cc(=O)oc2c3c(cc(OCC(=O)NCc4ccccn4)c12)OC(C)(C)CC3 | 14.1% |
| CC(N=Cc1nc(-c2ccccc2)oc1O)c1ccccc1 (stereo not given) | 21% |
| CS(=O)(=O)c1ccc(Cl)c(NC(=O)COC(=O)c2cccc(S(=O)(=O)N3CCCC3)c2)c1 | 32.3% (active) |
| C/C=C/C(=O)OCc1csc(CC(=O)Nc2ccccc2C)n1 | 2.3% |
| CCOc1cccc(/C=N/N2C(=O)CSC2=S)c1O | 21.4% |
| Cc1cc(NC(=O)COC(=O)c2ccc(F)c(S(=O)(=O)N3CCOCC3)c2)no1 | 8.91% |
| COCC1CCN(C(=O)c2ccc3oc(Cc4ccccc4)nc3c2)C1 (stereo not given) | 58.9% (active) |
| CC(=O)Nc1ccc(NC(=O)COc2ccc(-c3ccccc3)cc2)cc1 | -5.15% |
| Cn1c(NC(=O)c2ccco2)c(-c2ccccc2Cl)c(=O)c2ccccc21 | -1.9% |
| Cc1ccn2c(=O)nc(SCC(=O)NCc3ccc(F)cc3)nc2c1 | 10.6% |

Source: PubChem BioAssay AID492956 (The Scripps Research Institute Molecular Screening Center, 2010)
